Results taken from article PMC7862700, “An all-to-all approach to the identification of sequence-specific readers for epigenetic DNA modifications on cytosine”.

Tests used:
Assay in all cases: DAPPL (digital affinity profiling via proximity ligation, sequencing); 10 mM Tris-HCl pH 7.5, 50 mM NaCl, 1 mM DTT, 4% glycerol, room temperature, 30 min; GST-TFs on glutathione beads, 16-mer random dsDNA library, 0.1% formaldehyde crosslink after washing; high values mean tight binding
Settings in all cases: protein: recombinant; tags: N-terminal GST; dsDNA, one strand shown
ERF = molecular target: T1, ERF (Homo sapiens, UniProt P50548 1-548)
T1 sequence: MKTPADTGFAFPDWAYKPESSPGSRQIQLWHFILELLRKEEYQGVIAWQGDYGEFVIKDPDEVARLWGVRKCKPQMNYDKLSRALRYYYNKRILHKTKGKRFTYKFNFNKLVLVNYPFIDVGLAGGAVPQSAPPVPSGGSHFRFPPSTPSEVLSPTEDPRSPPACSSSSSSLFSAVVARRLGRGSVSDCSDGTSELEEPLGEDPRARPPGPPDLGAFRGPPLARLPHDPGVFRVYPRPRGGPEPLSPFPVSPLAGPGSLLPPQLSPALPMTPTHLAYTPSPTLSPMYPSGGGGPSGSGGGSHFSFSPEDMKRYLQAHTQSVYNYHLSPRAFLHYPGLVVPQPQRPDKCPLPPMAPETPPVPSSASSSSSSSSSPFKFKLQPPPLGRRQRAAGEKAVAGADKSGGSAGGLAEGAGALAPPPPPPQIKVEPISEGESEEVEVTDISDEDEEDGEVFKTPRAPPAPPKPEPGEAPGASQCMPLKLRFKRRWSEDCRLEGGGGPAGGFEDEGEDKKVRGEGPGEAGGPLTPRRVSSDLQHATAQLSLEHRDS
Method in brief: (§1)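 Human transcription factors fused to GST were expressed in yeast, captured on glutathione beads, given DNA barcodes and pooled with a GST-only negative control. Pools were incubated with 200 nmole of a 16-mer random double-stranded DNA library in Tris/NaCl/DTT/glycerol buffer at room temperature for 30 min. They were then washed, crosslinked with 0.1% formaldehyde, proximity-ligated (BsaI/T4 ligase, 1 h, 37 °C), PCR-amplified and sequenced on an Illumina NextSeq500. Binding signal is each 6-mer's read frequency for a factor divided by its frequency for the GST control.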

ETV3L = molecular target: T2, ETV3L (Homo sapiens, UniProt Q6ZN32 1-361)
T2 sequence: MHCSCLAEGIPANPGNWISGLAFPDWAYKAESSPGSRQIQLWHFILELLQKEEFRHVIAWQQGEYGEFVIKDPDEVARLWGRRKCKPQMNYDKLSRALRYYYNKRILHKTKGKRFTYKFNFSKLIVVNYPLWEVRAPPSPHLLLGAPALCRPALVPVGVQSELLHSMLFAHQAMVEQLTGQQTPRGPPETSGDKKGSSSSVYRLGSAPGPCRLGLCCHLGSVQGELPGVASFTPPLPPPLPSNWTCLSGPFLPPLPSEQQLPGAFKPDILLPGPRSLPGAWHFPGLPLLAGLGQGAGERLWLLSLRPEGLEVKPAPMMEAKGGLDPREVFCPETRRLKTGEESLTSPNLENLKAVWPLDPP
Method in brief: as §1

ETS2 = molecular target: T3, ETS2 (Homo sapiens, UniProt P15036 1-469)
T3 sequence: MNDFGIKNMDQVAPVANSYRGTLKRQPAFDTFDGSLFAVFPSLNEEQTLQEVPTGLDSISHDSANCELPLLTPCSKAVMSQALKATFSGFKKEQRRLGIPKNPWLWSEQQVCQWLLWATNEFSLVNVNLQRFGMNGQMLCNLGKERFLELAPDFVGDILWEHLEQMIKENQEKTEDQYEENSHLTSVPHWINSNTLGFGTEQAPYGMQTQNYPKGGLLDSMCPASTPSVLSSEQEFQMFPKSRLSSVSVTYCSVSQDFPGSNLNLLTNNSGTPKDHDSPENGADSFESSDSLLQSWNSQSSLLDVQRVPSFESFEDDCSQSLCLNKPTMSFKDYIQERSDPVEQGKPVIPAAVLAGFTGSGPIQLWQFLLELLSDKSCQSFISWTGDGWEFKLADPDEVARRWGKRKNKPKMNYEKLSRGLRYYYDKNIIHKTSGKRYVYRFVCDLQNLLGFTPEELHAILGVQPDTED
Method in brief: as §1

SPDEF = molecular target: T4, SPDEF (Homo sapiens, UniProt O95238 1-335)
T4 sequence: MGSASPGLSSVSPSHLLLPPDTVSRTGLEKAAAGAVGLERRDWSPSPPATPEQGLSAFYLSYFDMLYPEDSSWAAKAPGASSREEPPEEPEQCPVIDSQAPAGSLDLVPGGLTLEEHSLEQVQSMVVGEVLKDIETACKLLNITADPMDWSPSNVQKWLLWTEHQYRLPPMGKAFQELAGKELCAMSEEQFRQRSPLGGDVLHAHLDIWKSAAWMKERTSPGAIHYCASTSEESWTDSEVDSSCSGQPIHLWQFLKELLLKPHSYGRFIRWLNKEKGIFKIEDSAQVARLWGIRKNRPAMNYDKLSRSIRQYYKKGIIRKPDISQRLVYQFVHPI
Method in brief: as §1

ETV7 = molecular target: T5, ETV7 (Homo sapiens, UniProt Q9Y603 1-341)
T5 sequence: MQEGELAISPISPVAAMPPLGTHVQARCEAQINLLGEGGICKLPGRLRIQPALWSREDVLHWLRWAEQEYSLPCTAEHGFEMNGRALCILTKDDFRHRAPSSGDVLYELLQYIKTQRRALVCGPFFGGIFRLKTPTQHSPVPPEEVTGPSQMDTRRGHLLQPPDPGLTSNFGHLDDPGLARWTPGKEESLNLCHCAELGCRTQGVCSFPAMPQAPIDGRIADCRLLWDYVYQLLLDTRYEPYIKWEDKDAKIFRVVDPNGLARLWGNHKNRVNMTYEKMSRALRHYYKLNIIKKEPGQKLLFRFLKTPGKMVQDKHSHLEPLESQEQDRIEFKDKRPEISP
Method in brief: as §1

ELF5 = molecular target: T6, ELF5 (Homo sapiens, UniProt Q9UKW6-2 1-255)
T6 sequence: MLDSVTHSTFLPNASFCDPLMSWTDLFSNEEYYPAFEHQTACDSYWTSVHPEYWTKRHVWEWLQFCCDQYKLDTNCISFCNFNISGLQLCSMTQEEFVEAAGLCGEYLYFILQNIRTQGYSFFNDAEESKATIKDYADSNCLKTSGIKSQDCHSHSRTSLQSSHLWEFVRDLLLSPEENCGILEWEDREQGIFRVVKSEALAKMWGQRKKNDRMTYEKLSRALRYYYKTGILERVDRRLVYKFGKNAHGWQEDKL
Method in brief: as §1

ETV3 = molecular target: T7, ETV3 (Homo sapiens, UniProt P41162-2 1-143)
T7 sequence: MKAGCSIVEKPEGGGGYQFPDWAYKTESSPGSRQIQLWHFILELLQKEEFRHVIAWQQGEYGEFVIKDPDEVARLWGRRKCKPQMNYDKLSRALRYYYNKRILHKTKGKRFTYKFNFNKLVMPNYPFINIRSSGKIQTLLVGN
Method in brief: as §1

ETV6 = ETV6 (Homo sapiens, UniProt P41212 1-452)
Chain of ETV6 (P41212 whole entry): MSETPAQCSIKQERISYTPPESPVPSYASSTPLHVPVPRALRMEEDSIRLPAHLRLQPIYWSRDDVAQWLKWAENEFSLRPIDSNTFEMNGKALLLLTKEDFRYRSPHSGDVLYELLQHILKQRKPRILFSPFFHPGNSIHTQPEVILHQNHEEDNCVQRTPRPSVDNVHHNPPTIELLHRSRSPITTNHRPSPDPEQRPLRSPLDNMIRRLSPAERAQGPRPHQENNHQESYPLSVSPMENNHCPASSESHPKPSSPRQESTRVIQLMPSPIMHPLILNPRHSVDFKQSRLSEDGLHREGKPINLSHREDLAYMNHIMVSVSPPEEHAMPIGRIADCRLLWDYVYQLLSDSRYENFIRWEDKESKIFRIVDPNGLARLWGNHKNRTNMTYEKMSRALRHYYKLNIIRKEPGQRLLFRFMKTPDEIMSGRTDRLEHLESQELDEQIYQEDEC
Method in brief: as §1

Sequence	binding signal (ERF)	binding signal (ETV3L)	binding signal (ETS2)	binding signal (SPDEF)	binding signal (ETV7)	binding signal (ELF5)	binding signal (ETV3)	binding signal (ETV6)
CATGCT	1.2 fold enrichment (6-mer frequency, TF over GST control)	1.35 fold enrichment (6-mer frequency, TF over GST control)	1.25 fold enrichment (6-mer frequency, TF over GST control)	1.2 fold enrichment (6-mer frequency, TF over GST control)	1.2 fold enrichment (6-mer frequency, TF over GST control)	1.19 fold enrichment (6-mer frequency, TF over GST control)	1.19 fold enrichment (6-mer frequency, TF over GST control)	1.28 fold enrichment (6-mer frequency, TF over GST control)
ACAACA	1.31 fold enrichment (6-mer frequency, TF over GST control)	1.17 fold enrichment (6-mer frequency, TF over GST control)	1.18 fold enrichment (6-mer frequency, TF over GST control)	1.19 fold enrichment (6-mer frequency, TF over GST control)	1.23 fold enrichment (6-mer frequency, TF over GST control)	1.22 fold enrichment (6-mer frequency, TF over GST control)	1.27 fold enrichment (6-mer frequency, TF over GST control)	1.29 fold enrichment (6-mer frequency, TF over GST control)
TCCGCG	1.22 fold enrichment (6-mer frequency, TF over GST control)	1.29 fold enrichment (6-mer frequency, TF over GST control)	1.36 fold enrichment (6-mer frequency, TF over GST control)	1.4 fold enrichment (6-mer frequency, TF over GST control)	1.31 fold enrichment (6-mer frequency, TF over GST control)	1.55 fold enrichment (6-mer frequency, TF over GST control)	1.37 fold enrichment (6-mer frequency, TF over GST control)	1.25 fold enrichment (6-mer frequency, TF over GST control)
ATACTA	1.09 fold enrichment (6-mer frequency, TF over GST control)	1.2 fold enrichment (6-mer frequency, TF over GST control)	1.24 fold enrichment (6-mer frequency, TF over GST control)	1.17 fold enrichment (6-mer frequency, TF over GST control)	1.14 fold enrichment (6-mer frequency, TF over GST control)	1.13 fold enrichment (6-mer frequency, TF over GST control)	1.14 fold enrichment (6-mer frequency, TF over GST control)	1.11 fold enrichment (6-mer frequency, TF over GST control)
ACCGCC	1.21 fold enrichment (6-mer frequency, TF over GST control)	1.25 fold enrichment (6-mer frequency, TF over GST control)	1.24 fold enrichment (6-mer frequency, TF over GST control)	1.29 fold enrichment (6-mer frequency, TF over GST control)	1.21 fold enrichment (6-mer frequency, TF over GST control)	1.23 fold enrichment (6-mer frequency, TF over GST control)	1.44 fold enrichment (6-mer frequency, TF over GST control)	1.26 fold enrichment (6-mer frequency, TF over GST control)
GTAGCA	1.22 fold enrichment (6-mer frequency, TF over GST control)	1.04 fold enrichment (6-mer frequency, TF over GST control)	1.02 fold enrichment (6-mer frequency, TF over GST control)	1.08 fold enrichment (6-mer frequency, TF over GST control)	1.06 fold enrichment (6-mer frequency, TF over GST control)	1.1 fold enrichment (6-mer frequency, TF over GST control)	1.05 fold enrichment (6-mer frequency, TF over GST control)	1.03 fold enrichment (6-mer frequency, TF over GST control)
ATAGCA	1.24 fold enrichment (6-mer frequency, TF over GST control)	1.19 fold enrichment (6-mer frequency, TF over GST control)	1.22 fold enrichment (6-mer frequency, TF over GST control)	1.12 fold enrichment (6-mer frequency, TF over GST control)	1.06 fold enrichment (6-mer frequency, TF over GST control)	1.16 fold enrichment (6-mer frequency, TF over GST control)	1.19 fold enrichment (6-mer frequency, TF over GST control)	1.18 fold enrichment (6-mer frequency, TF over GST control)
ACCTCG	1.2 fold enrichment (6-mer frequency, TF over GST control)	1.22 fold enrichment (6-mer frequency, TF over GST control)	1.11 fold enrichment (6-mer frequency, TF over GST control)	1.06 fold enrichment (6-mer frequency, TF over GST control)	1.21 fold enrichment (6-mer frequency, TF over GST control)	1.06 fold enrichment (6-mer frequency, TF over GST control)	1.1 fold enrichment (6-mer frequency, TF over GST control)	1.09 fold enrichment (6-mer frequency, TF over GST control)
GGCACT	1.26 fold enrichment (6-mer frequency, TF over GST control)	1.27 fold enrichment (6-mer frequency, TF over GST control)	1.24 fold enrichment (6-mer frequency, TF over GST control)	1.24 fold enrichment (6-mer frequency, TF over GST control)	1.26 fold enrichment (6-mer frequency, TF over GST control)	1.11 fold enrichment (6-mer frequency, TF over GST control)	1.29 fold enrichment (6-mer frequency, TF over GST control)	1.31 fold enrichment (6-mer frequency, TF over GST control)
